In PubChem BioAssay AID1619 (SRMLSC, 2009):
Screen size: about 220,000 compounds; about 830 (0.38%) were called active.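 Rule for the calls: active = compound inhibiting the enzyme by more than half at any dose during confirmatory dose-response retesting; inconclusive = strong single-dose inhibitors picked by rank but not retested; inactive = the rest.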 The list is a sample of the results. Results with a measured potency or affinity are listed apart.

molecular target: Leucine aminopeptidase (Plasmodium falciparum (isolate 3D7)) (UniProt Q8IL11); experiment: P. falciparum M17LAP inhibitors, primary screen, biochemical, fluorogenic H-Leu-NHMec substrate, 1536-well (AID 1619); settings: recombinant M17LAP, H-Leu-NHMec fluorogenic kinetic assay; at 30 µM; stronger effect = higher value;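 note: plate controls were full reaction with DMSO carrier for no effect and no enzyme background for full effect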
Sequence (Q8IL11 whole entry, looked up): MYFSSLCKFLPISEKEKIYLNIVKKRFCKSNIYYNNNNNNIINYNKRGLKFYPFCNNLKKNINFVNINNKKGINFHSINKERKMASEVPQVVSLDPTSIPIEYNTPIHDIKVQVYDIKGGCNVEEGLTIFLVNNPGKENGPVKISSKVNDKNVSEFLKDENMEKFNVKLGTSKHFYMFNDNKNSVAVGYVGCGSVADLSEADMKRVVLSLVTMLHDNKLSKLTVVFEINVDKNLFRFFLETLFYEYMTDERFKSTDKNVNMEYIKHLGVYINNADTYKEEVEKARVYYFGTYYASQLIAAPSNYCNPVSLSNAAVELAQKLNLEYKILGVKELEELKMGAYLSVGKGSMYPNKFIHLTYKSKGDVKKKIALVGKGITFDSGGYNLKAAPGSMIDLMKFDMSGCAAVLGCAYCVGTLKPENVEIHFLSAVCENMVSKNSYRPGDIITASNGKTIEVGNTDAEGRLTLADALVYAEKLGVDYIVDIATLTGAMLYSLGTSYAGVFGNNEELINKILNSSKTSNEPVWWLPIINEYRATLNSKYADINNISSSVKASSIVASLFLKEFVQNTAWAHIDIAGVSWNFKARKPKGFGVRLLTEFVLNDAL

inhibition, inactive:
O=C(NNC(=S)NC1CCCCC1)c1sc2ccccc2c1Cl 13.2%, O=C(NNC(=O)C1CC2CCC1C2)c1ccccc1 (centres undefined) 17.8%, CC(C)(C)c1ccc(/C=C2\Oc3cc(OC(=O)N4CCOCC4)ccc3C2=O)cc1 -5.21%, CCCC(C)NS(=O)(=O)c1ccc(OC)c(C)c1 (centres undefined) 1.13%, Cn1c(-c2ccc3ccccc3n2)nc2cnccc21 9.33%, CCCNC(=O)C(=O)NCc1ccccn1 -4.32%, Cc1cc(NC(=O)CN2C(=O)NC3(CCCCC3)C2=O)no1 -14.1%, Cc1cc(NC(=O)CN2C(=O)NC3(CCCCCC3)C2=O)no1 -1.33%, Cc1ccc(NC(=O)NC(=O)CN2C(=O)NC3(CCCCCCC3)C2=O)c(C)c1 3.61%, COc1ccccc1NC(=O)CN1C(=O)NC2(CCCCCCC2)C1=O -0.01%, Cc1ccc(NC(=O)CN2C(=O)NC3(CCC(C)CC3)C2=O)c(Cl)c1 (centres undefined) 21%, O=C(CN1C(=O)NC2(CCCCC2)C1=O)Nc1ccccc1Cl 30.3%, CCCNC(=O)c1cccc(NC(=O)C(C)C)c1 -3.07%, O=C(NC1CCCc2ccccc21)c1cccc(S(=O)(=O)N2CCOCC2)c1 (centres undefined) 2.84%, Cc1ccc(OCC(=O)Nc2sc3c(c2C#N)CCC3)cc1 4.24%, CCc1onc(C)c1C(=O)Nc1cc(C)ccc1OC 7.34%, COc1ccc2c(c1)SCC/C2=C\CN1C(=O)CCC1=O -6.21%, Cn1c(NCCc2ccccc2)cc(=O)n(C)c1=O 1.23%, CCN(CC)S(=O)(=O)c1cccc(NC(=O)CSc2nnc(N)s2)c1 2.68%, COc1ccc(NC(=O)CSc2nnc(N)s2)c([N+](=O)[O-])c1 8.5%, COc1ccc(NC(=O)CSc2n[nH]c(N)n2)c([N+](=O)[O-])c1 56.1%, CCc1nc(SCC(=O)Nc2ccc(OC)cc2[N+](=O)[O-])n[nH]1 11.8%, Cc1ccc(NC(=O)CSc2nnc(N)s2)c([N+](=O)[O-])c1 26.8%, CCN(CC)C(=O)CSc1nc2ccc(NC(=O)CSc3nnc(N)s3)cc2s1 19.7%, CCCCOC(=O)C(C#N)c1nc2ccccc2nc1N1CCN(Cc2ccc3c(c2)OCO3)CC1 (centres undefined) -4.21%, C/C(=N\NC(=O)c1ccc(CN2CCOCC2)cc1)c1ccc(NC(=O)c2ccccc2)cc1 4.99%, COc1ccc(C2CC(c3ccccc3)=NN2C(=O)COC(=O)CNC(=O)c2ccccc2)cc1 (centres undefined) -5.9%, CCCCC(CC)C(=O)Nc1ccccc1C#N (centres undefined) 2.15%, CCOC(=O)C1CCCCN1Cc1cn[nH]c1-c1ccc(F)cc1F (centres undefined) 0.93%, CCOC(=O)NC1(Nc2cccc(Cl)c2)Oc2ccccc2O1 13.3%, Cc1[nH]n(C(C)(C)C)c(=O)c1Sc1ccc(Cl)cc1 -0.55%, Cc1[nH]n(-c2ccccc2)c(=O)c1-c1ccc(Cl)cc1 14.5%, O=C(CC1Oc2ccccc2NC1=O)NCc1ccccc1 (centres undefined) 2.31%, CC(=O)NCCc1nc2ccccc2n1CCOc1ccccc1C -3.06%, COCc1cc(=O)n2[nH]c(-c3cccc(Br)c3)cc2n1 6.67%, Cc1cccc(NC(=S)N/N=C/c2c[nH]c3ccccc23)c1 7.36%, O=C(O)c1cccc(NC(=S)N/N=C/c2cccc(O)c2)c1 56.3%, O=C(O)c1cccc(NC(=S)N/N=C/c2ccccn2)c1 26.1%, COc1cc(/C=N/NC(=S)Nc2cccc(C(=O)O)c2)ccc1O 56.1%, COc1ccc(/C=N/NC(=S)Nc2cccc(C(=O)O)c2)cc1OC 38.7%, COc1cc(/C=N/NC(=S)Nc2cccc(C(=O)O)c2)cc(OC)c1OC 41%, CCCCCCCCC(=O)N/N=C(\C)c1ccc(O)cc1O 0.48%, Cc1ccccc1OCCn1cc(/C(N)=N/O)c2ccccc21 3.74%, CCO[C@@H]1OC(C(=O)N2CCOCC2)=C[C@H](c2coc3ccccc3c2=O)[C@H]1CCCO -0.63%, CC(=O)c1ccc(NC(=O)c2ccc(S(=O)(=O)c3ccccc3)cc2)cc1 -3.53%, O=C(CC(Nc1ccc(F)cc1)c1ccccc1)c1ccccc1 (centres undefined) -9.06%, O=C(CN(Cc1ccccc1)C(=O)c1ccco1)NCc1ccc(F)cc1 4.59%, Cc1nc(SCC(=O)N2c3ccccc3Sc3ccccc32)n[nH]1 17.3%, Cc1cccc(NC(=O)CSc2nnc(-c3ccccc3)n2N)c1C 1.89%, COCc1cc(C)nc(SCC(=O)Nc2cccc(C)c2C)c1C#N 6.16%, N#Cc1c(N)nc(-c2ccccc2)nc1-c1ccccc1 -4.62%, O=C(CSc1ccc(Cl)cc1)Nc1cccc(-c2nnc(-c3ccco3)o2)c1 6.07%, O=C(CSc1nc(-c2ccc(Cl)cc2)[nH]c(=O)n1)Nc1cccc(Cl)c1 -10.8%, O=C(CSc1nc(O)cc(=O)[nH]1)N1c2ccccc2Sc2ccccc21 39.5%, N#Cc1c(-c2ccccc2)nc(-c2ccccc2)[nH]c1=O 5.14%, O=C(CCn1c(=O)oc2ccccc21)NC1=NCCS1 4.21%, C(=C\c1ccccc1)/C=N/N1CCN(Cc2ccccc2)CC1 3.39%, O=c1c2sccc2nc(SCc2cc(=O)n3ccccc3n2)n1Cc1ccccn1 18%, O=C(CSc1ccc(Cl)cc1)Nn1cnnc1 8.97%, N#CCCN1CCN(S(=O)(=O)c2ccc(S(=O)(=O)NC3CCCC3)cc2)CC1 5.82%, O=C(Cn1nc2n(c1=O)-c1ccccc1SC2)N/N=C/c1cccnc1 3.98%, COc1ccc(CN2C(=O)c3ccccc3C2=O)cc1C(=O)OC(C)C(=O)NC(N)=O (centres undefined) -1.41%, CC(SC(=S)N1CCCC1)C(=O)O (centres undefined) -0.65%, O=C(OCCN1CCOCC1)C(c1ccccc1)c1ccccc1 -9.47%, FC(F)(F)c1nnc2ccc(NCn3nnc4ccccc43)nn12 22.6%, O=C(c1cnc2n(c1=O)CCS2)N(C1CCCCC1)C1CCCCC1 11.3%, CC(C)C(C)(C#N)NC(=O)CSc1nc2scc(-c3ccc(F)cc3)c2c(=O)n1Cc1ccccc1 (centres undefined) 11.3%, COc1cccc(F)c1C(C[N+](=O)[O-])c1c(N)n(C)c(=O)n(C)c1=O (centres undefined) 2.97%, N#CCOc1nc(N2CCCC2)nc(N2CCCC2)n1 1.35%, Cc1cc(OCC(=O)c2ccc(F)cc2)ccc1N1C(=O)CCC1=O -4.66%, O=C(/C=C/c1ccco1)Nc1cccnc1Cl 5.61%, O=C(/C=C/c1ccco1)Nc1ccccc1C(=O)O 27.5%, CCN(CC)S(=O)(=O)c1cccc(C(=O)N/N=C/c2ccccc2OCC(=O)O)c1 13.9%, COc1ccccc1NS(=O)(=O)c1cccc(C(=O)N/N=C/c2ccccc2OCC(=O)O)c1 16.5%, O=C(O)c1cc(S(=O)(=O)Nc2ccc3oc(=O)sc3c2)ccc1O 51.1%, COc1ccc(S(=O)(=O)Nc2ccc3oc(C)c(C(=O)O)c3c2)cc1 6.21%, COCCOC(=O)c1c(C)oc2ccc(NS(=O)(=O)c3ccc(C)cc3)cc12 2.98%, COCCOC(=O)c1c(C)oc2ccc(NS(=O)(=O)c3ccc(C(=O)O)cc3)cc12 32.9%, Cc1cc(C(=O)CN2C(=O)C(=O)N(Cc3ccccc3)C2=O)c(C)n1-c1ccc2c(c1)OCCO2 -11.2%, CC(C)c1nc(SCC(=O)Nc2c[nH]c(=O)[nH]c2=O)c2cnn(-c3ccccc3)c2n1 -6%, CC(=O)OCC(=O)Nc1ccccc1OC(F)F -2.65%, Cc1ccc(CNC(=O)C2CCCN(c3nc4ccsc4c(=O)s3)C2)cc1 (centres undefined) -6.15%, C#CCOCCOCCOCCNc1nc(N2CCN(C(=O)C([C@@H](C)CC)n3cc(C(N)CO)nn3)CC2)nc(N2CCN(C(=O)[C@H](CCC(=O)O)n3cc(C(N)CC(C)C)nn3)CC2)n1 (some centres undefined) 2.95%, O=C(N=C1c2ccccc2CN1c1ccc(F)c(F)c1)c1cccnc1 3.87%, Cc1ccc(C(=O)Nc2c(C)cc(-c3ccc(Cl)cc3)oc2=O)cc1 2.9%, CC1(CCc2ccccc2)NC(=S)N(c2ccccc2)N1 (centres undefined) 10.2%, CCCCC(=O)Nc1cccc(NC(=O)c2cccc([N+](=O)[O-])c2)c1 5.17%, Cc1cccc(NC(=S)NNC(=O)c2cccc([N+](=O)[O-])c2)c1 3.9%, CCCC(=O)Nc1ccc(C(=O)NNC(=O)c2cccc([N+](=O)[O-])c2)cc1 4.12%, CCCCCC(=O)NNC(=S)NC(=O)c1ccccc1[N+](=O)[O-] 14.3%, CCCCC(=O)NNC(=S)NC(=O)c1ccc(C)cc1 59.8%, CCCCC(=O)NNC(=S)NC(=O)c1ccc([N+](=O)[O-])cc1 44.2%, O=C(CNC(=S)NC(=O)c1cccc([N+](=O)[O-])c1)c1ccccc1 -0.71%, CCCCCCCC(=O)NNC(=O)c1ccc([N+](=O)[O-])cc1 1.27%
